The source of these data is PubChem BioAssay (EPA / NIEHS).

Each structure is given as a SMILES string. Activity calls are given as the source filed them. The calls were made as follows: active = hit-call score of the fitted dose curve at least 0.9, where 1 is the maximum; inactive = score below 0.9.

The nature of this experiment: APR_HepG2_MitoticArrest_72hr: Apredica 72-hour HepG2 Assay for Mitotic Arrest (AID 2282918). To be noted: high-content imaging, actives raise or lower the signal. The procedure:
APR_HepG2_72hr is a cell-based, multiplexed-readout assay that uses HepG2, a human liver cell line, with measurements taken at 72 hours after chemical dosing in a 384-well plate.APR_HepG2_MitoticArrest_72hr is one of 10 assay component(s) measured or calculated from the APR_HepG2_72hr assay. It is designed to make measurements of cell phenotype, a form of morphology reporter, as detected with fluorescence intensity signals by HCS Fluorescent Imaging technology.Data from the assay component APR_HepG2_MitoticArrest_72hr was analyzed into 1 assay endpoint. This assay endpoint, APR_HepG2_MitoticArrest_72hr, was analyzed with bidirectional fitting relative to DMSO as the negative control and baseline of activity. Using a type of morphology reporter, measures of protein for gain or loss-of-signal activity can be used to understand the signaling at the pathway-level as they relate to the gene . Furthermore, this assay endpoint can be referred to as a primary readout, because this assay has produced multiple assay endpoints where this one serves a signaling function. To generalize the intended target to other relatable targets, this assay endpoint is annotated to the cell cycle intended target family, where the subfamily is arrest.
Cells were treated with dimethyl sulfoxide (DMSO) as a solvent control at a final concentration of 0.5% v/v or with compounds in DMSO with a resulting final DMSO concentration of 0.5% v/v. Compound treatment was done at concentrations of 0.39, 0.78, 1.56, 3.12, 6.24, 12.5, 25, 50, 100, and 200 uM in duplicate on each plate. Cells were treated with compounds for 1, 24, or 72 hr. Carbonyl […] m-chloro-phenylhydrazone (CCCP) and taxol were used as positive controls for mitochondrial function and cytoskeletal stability, respectively; DMSO served as the negative control for this experiment. Cells were fixed by the direct addition of 50 uL formaldehyde in Hank's Balanced Salt Solution (HBSS) to a final concentration of 3.7%. After incubation in the fixation medium for 30 min at room temperature (293-298 K), cells were rinsed twice with HBSS and treated with cell permeabilization buffer (16 uL of 0.5% Triton X-100) for 10 min at room temperature (293-298 K) before labeling. For mitochondrial membrane potential and mitochondrial measurements, pre-fixed cells were incubated with 50 uL of MitoTracker Red CMXRos (Invitrogen) at a concentration of 250 nM for 30 min before fixation. In the remaining cases, post-fixed cells were labeled by incubation with a multiplexed mixture of primary antibodies in HBSS for 60 min at room temperature (293-298 K) to detect immunoreactivity of c-Jun (1:500), phospho-histone H3 (1:100), phospho-histone H2A.x (1:200), p53 (1:400), alpha-tubulin (1:200) and Hoechst 33342 (2 ug/mL). Cells were labeled for multiplexed imaging on two separate plates: a) Hoechst 33342, MitoTracker Red, phospho-histone H3, and alpha-tubulin, and b) Hoechst 33342, phospho-histone H2A.x, and c-Jun. A final rinse with HBSS (50 uL) was performed before analysis. The primary and secondary antibodies for the proteins were phospho-histone H3 (rabbit anti-phospho-histone H3 and FITC-donkey anti-rabbit IgG), phospho-histone H2A.x (mouse anti-phospho-histone H2A.x and FITC-donkey anti-mouse IgG), c-Jun (rabbit anti-phospho-c-Jun and Cy3-donkey anti-rabbit IgG), p53 (sheep anti-p53 and Cy5-donkey anti-sheep IgG), alpha-tubulin (mouse anti-alpha-tubulin and Cy5-donkey anti-mouse IgG). These antibodies are available as the CellCiphr HepG2 assay kit (Millipore).Digital images of each well were captured using a Cellomics ArrayScan VTI (Thermo Scientific Cellomics) (0.8 NA objective, 0.63x optical coupler, and XF-93 filter set) at 20x magnification. The images were acquired using the autofocus feature of the ArrayScan instrument, which entails the following steps. First, the camera focuses on channel 1 (Hoechst 33342), where nuclei are identified. Second, a Z offset of 1 um is used for capturing mitochondria (MitoTracker Red). […]
In the case of `CC(O)CC(C)(C)O` (stereo not given), the result was inactive.

`CCCCCc1ccc(N)cc1`: the call was inactive.

Take `Oc1ccccc1`: the result was inactive.

The term AC50 denotes the concentration giving half of the maximal activity seen. `O=C(Nc1ccc(Cl)cc1)Nc1ccc(Cl)c(Cl)c1`: the AC50 is 5.5 µM (active).

For the compound `O=C(O)Cn1c(=O)n(Cc2ccc(Br)cc2F)c(=O)c2ccc(Cl)cc21`, the outcome was inactive.

On to `CCCCCCCCN(C)CCCCCCCC`, for which the call was inactive.

For the compound `O=CCCCC=O`, the outcome was inactive.

Regarding `O=C1CCC(C2CCCCC2)CC1`, the outcome was inactive.

Turning to `CC1(C)NC(=O)N(c2ccc([N+](=O)[O-])c(C(F)(F)F)c2)C1=O`, the outcome was inactive.

As for `CCN(Cc1cccnc1)C(=O)c1cccc(Cl)c1[C@]1(C)C(=O)N(Cc2ccc(OC)cc2OC)c2ccc(Cl)cc21`, the AC50 is 21.8 µM (active).

`O=C=NCCCCCCN=C=O`: the call was inactive.

Regarding `O=C(OCCCCCCOC(=O)c1ccccc1)c1ccccc1`, the result was inactive.

Consider `COc1cc(C(=O)NC2CCN(C)CC2)ccc1Nc1ncc2c(n1)N(C1CCCC1)CC(F)(F)C(=O)N2C`, for which the result was inactive.

In the case of `CC1=CC(=O)/C(=C(/C)O)C(=O)O1`, the result was inactive.

On to `Cc1oc2c(NC(=O)c3c(Cl)cccc3Cl)cccc2c1C(C)(C)O`, for which the outcome was inactive.

On to `COCC(C)OCC(C)OCC(C)O` (stereo not given), for which the result was inactive.

As to `Cc1cc2c(cc1C(F)(F)F)N(C(=O)Nc1ccc(Oc3cccnc3C)nc1)CC2`, the half-maximal activity concentration (AC50) was 46.3 µM (active).

For `Cc1cn([C@H]2C[C@H](N=[N+]=[N-])[C@@H](CO)O2)c(=O)[nH]c1=O`, the compound was called inactive.

For the compound `CCCCCCCCOC(=O)c1cc(O)c(O)c(O)c1`, the half-maximal activity concentration (AC50) was 68.3 µM (active).

`CCCCCCCCOc1ccc(C(=O)c2ccccc2)c(O)c1`: the compound was called inactive.

As to `CN1C(=O)CC[C@H]1c1cccnc1`, the result was inactive.

As to `O=C1O[C@H]([C@@H](O)CO)C(O)=C1O`, the AC50 was 7.73 µM (active).

Regarding `CCO[Si](CCCNC(N)=O)(OCC)OCC`, the compound was classed as inactive.

With `CN(C)C(=O)C1(N2CCCCC2)CCN(CC[C@@]2(c3ccc(Cl)c(Cl)c3)CN(C(=O)c3ccccc3)CCO2)CC1`, the AC50 is 6.87 µM (active).

For `CC(=O)N1CCN(c2ccc(OC[C@H]3CO[C@](Cn4ccnc4)(c4ccc(Cl)cc4Cl)O3)cc2)CC1`, the AC50 was 75.9 µM (active).

In the case of `CC(C)(c1cc(Br)c(O)c(Br)c1)c1cc(Br)c(O)c(Br)c1`, the AC50 is 69 µM (active).

Take `CN(C)c1ccc(C(=C2C=CC(=[N+](C)C)C=C2)c2ccc(N(C)C)cc2)cc1`: the AC50 is 4.11 µM (active).

On to `O=C(O)Cc1cc(I)c(Oc2ccc(O)c(I)c2)c(I)c1`, for which the call was inactive.

In the case of `c1ccc(C[n+]2cccc3ccccc32)cc1`, the AC50 was 109 µM (active).

Consider `Cc1cc(F)ccc1-c1cc(N2CC[C@@H](O)[C@H]2CO)ncc1N(C)C(=O)C(C)(C)c1cc(C(F)(F)F)cc(C(F)(F)F)c1`, for which the half-maximal activity concentration (AC50) was 74 µM (active).

`C[C@]12CC[C@@H]3c4ccc(O)cc4CC[C@H]3[C@@H]1CCC2=O`: the outcome was inactive.

As to `CCCCOC(=O)CC(CC(=O)OCCCC)(OC(C)=O)C(=O)OCCCC`, the AC50 was 42 µM (active).

For the compound `NC(=O)c1nc(-c2cccc(-c3cc(F)ccc3OCC(F)(F)C(F)(F)F)c2)n[nH]1`, the call was inactive.

As to `Clc1ccccc1C(c1ccccc1)(c1ccccc1)n1ccnc1`, the AC50 was 24.8 µM (active).

For the compound `CC[C@H](NC(=O)c1cc(F)ccc1NS(=O)(=O)c1cccc2cccnc12)c1ccccc1`, the AC50 was 92.5 µM (active).

On to `O=C1c2ccccc2C(=O)N1CCc1noc(-c2ccc(CN3CCCCCC3)s2)n1`, for which the result was inactive.

On to `CCOC(=O)O[C@H](C)OC(=O)c1ccc2c(c1)cc(C(=O)NC1CCN(C(C)C)CC1)n2Cc1cc(-c2ccc(Cl)s2)on1`, for which the compound was classed as inactive.

Regarding `c1ccc2n[nH]nc2c1`, the compound was called inactive.

On to `CCN(CC)C(=O)c1cc(S(=O)(=O)Cc2ccccc2)c(N2CCC(c3ccccc3)CC2)cc1N(CC)CCN(C)C`, for which the AC50 was 1.12 µM (active).

On to `CN(C[C@@H](CC[N+]12CCC(C3CCCCC3)(CC1)CC2)c1ccc(Cl)c(Cl)c1)C(=O)c1cc(C(F)(F)F)cc(C(F)(F)F)c1`, for which the AC50 was 36.3 µM (active).
